Reference: PubChem BioAssay AID504810 (National Center for Advancing Translational Sciences (NCATS), 2011)
The whole screen tested about 330,000 compounds, of which about 670 (0.2%) were called active.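 Rule for the calls: active = activity change below a set negative limit, meaning inhibition stronger than a set level (cut at about -70% in these data); inconclusive = activity change between two set negative limits; inactive = the rest.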 Many of the other results were omitted from the sample, so actives are more common in it than they were.

These compounds were tested against Thyrotropin receptor (Homo sapiens) (UniProt P16473) (assay: Antagonists of the Thyroid Stimulating Hormone Receptor: HTS campaign). Conditions: TSHR-expressing cells, TSH-stimulated cAMP HTRF, 2 h; at 11.5 µM; stronger effect = lower value.
Thyrotropin receptor (Homo sapiens), sequence (P16473 whole entry, looked up): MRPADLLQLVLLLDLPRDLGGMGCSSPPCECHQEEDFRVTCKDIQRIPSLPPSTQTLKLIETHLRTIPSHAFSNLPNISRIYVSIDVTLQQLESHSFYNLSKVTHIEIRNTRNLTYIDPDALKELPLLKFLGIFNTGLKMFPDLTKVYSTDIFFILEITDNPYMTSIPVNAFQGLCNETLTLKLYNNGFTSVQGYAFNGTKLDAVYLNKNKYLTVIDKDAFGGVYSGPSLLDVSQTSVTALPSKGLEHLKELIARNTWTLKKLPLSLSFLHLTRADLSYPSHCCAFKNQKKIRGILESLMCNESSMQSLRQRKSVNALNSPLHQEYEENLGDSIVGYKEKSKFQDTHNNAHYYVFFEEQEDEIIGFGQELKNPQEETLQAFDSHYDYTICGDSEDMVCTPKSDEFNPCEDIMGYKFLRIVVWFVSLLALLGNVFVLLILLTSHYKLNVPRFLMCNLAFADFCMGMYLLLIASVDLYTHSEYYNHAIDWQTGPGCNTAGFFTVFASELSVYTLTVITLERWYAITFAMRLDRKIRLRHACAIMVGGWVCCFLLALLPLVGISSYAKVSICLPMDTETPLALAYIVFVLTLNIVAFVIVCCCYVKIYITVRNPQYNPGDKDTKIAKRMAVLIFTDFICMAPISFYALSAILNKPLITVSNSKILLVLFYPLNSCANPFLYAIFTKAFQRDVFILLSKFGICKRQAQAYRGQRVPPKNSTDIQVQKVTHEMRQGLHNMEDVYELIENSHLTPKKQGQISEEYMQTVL
Source text: The thyroid-stimulating hormone receptor (TSHR) is a member of the 7 trans-membrane-spanning receptor (7TMR) family of cell surface receptors. TSHR-mediated hyperthyroidism is important in thyroid pathology. The development of small molecule antagonists of TSHR may lead to therapeutic approaches for TSHR-mediated hyperthyroidism caused by constitutively activating mutations or stimulating auto-antibodies associated with Graves' disease. Graves' disease is the leading cause of hyperthyroidism and is caused by autoantibodies that stimulate TSHR (TsAbs) causing thyroid growth and unregulated overproduction of thyroid hormones and existing treatments have liabilities (agranulocytosis). In addition, TSHRs are known to be expressed in multiple extrathyroidal tissues including bone, brain, kidney, testis, fat and cells of the immune system but the role of the TSHR in these tissues is not clear. Therefore, TSHR antagonists/inverse agonists could be used as probes of extrathyroidal TSHR function. Finally, TSHR inverse agonists, which are a subclass of antagonists that inhibit agonist-independent (or basal or constitutive) TSHR signaling, could be used to inhibit TSH-independent signaling in patients with recurrent or metastatic thyroid cancer who are receiving thyroid hormone to suppress TSH. In collaboration between scientist from the NCGC and the NIDDK, a miniaturized HTRF high-throughput screen was developed. It's a cell based assay, where an anti cAMP antibody contains a fluorescent cryptate tag (excitation 337 nm; emission 620 nm) and the acceptor is cAMP-d2 (excitation 620 nm; emission 665 nm). When antibody and cAMP-d2 interact and are excited by a 337 nm light, a FRET occurs resulting in emission at 665 nm. The assay is competition between cAMP-d2 and cAMP (from the cell lysate). The homogeneous protocol allows for one step dispense after stimulation that is automation friendly. NIH Chemical Genomics Center [NCGC] NIH Molecular Libraries Probe Centers Network [MLPCN] MLPCN Grant: MH090855-01 Assay Submitter (PI): Marvin Gerhengorn
1. 3ul of 200 TSHR freshly harvested cells/well are dispensed into a 1536 TC-treated white solid bottom plate. 2. Through pintool addition, 23nl of compounds and control in 100% DMSO are added to the plate. 3. Then 1ul of EC80 TSH (4nM final) is added to the plate. 4. Assay is incubated at 37 deg C for 2 hours. 5. 2ul of cAMP antibody diluted 1:20 in lysis buffer is added. 6. Immediately following, 2ul of d2 diluted 1:20 in HBSS is added seperately. 7. The assay is incubated for 30 minutes at ambient room temperature. 8. The result is obtained by using a ViewLux read-out with HTRF settings.
% is set by controls: 0 for no effect and ±100 for the full control effect.

Structure (SMILES) | activity change, negative = inhibition
C[C@]12CC[C@H](O)C[C@H]1CC[C@@H]1C2CC[C@]2(C)[C@@H](C3=CC(=O)OC3)[C@@H](O)C[C@]12O (stereo not given in full) | -81.8% (active)
COC(=O)C1=C(c2ccc(-c3ccccc3)c(F)c2)C[C@@H]2CC[C@H]1N2C(=O)NCc1ccc(F)cc1 | -85% (active)
COC(=O)C1=C(c2ccc(F)cc2OCc2ccccc2)C[C@@H]2CC[C@H]1N2C(=O)NCc1ccc(Cl)cc1 | -10% (inactive)
COC(=O)C1=C(c2cccc(OCc3ccccc3)c2)C[C@@H]2CC[C@H]1N2C(=O)NCc1ccc(Br)cc1 | -5.89% (inactive)
CC(=O)NBr | -6.86% (inactive)
C[C@]12CCC3C(CC[C@H]4C[C@@H](O)CC[C@]34C)C1CC[C@@H]2O (stereo not given in full) | 3.15% (inactive)
C[C@]12CCC3C(CC[C@H]4C[C@@H](O)CC[C@]34C)C1C[C@@H](O)[C@H]2O (stereo not given in full) | 2.4% (inactive)
CCOC(=O)c1ncn2c1[C@@H]1CCCN1C(=O)c1cc(OC)ccc1-2 | -12.5% (inactive)
CC(=O)c1c(O)c(C)c(O)c(Cc2c(O)c3c(c(C(=O)/C=C/c4ccccc4)c2O)OC(C)(C)C=C3)c1O | -26.9% (inactive)
c1ccc2c(c1)[I+]c1ccccc1-2 | -36.8% (inactive)
